High-throughput results deposited in PubChem by National Center for Advancing Translational Sciences (NCATS).
Rows were chosen to be rich in hits. Some 0.74% of all compounds tested hit in one or more screens of this group.
CCT chaperon mod = changes cytosolic chaperonin activity | purified chaperonin ATPase assay, HTRF ADP detection, 30 min | activity change, % (no concentration beside the values), hits read low | hit rate 0.3% among 360,000; in the data active = activity change below about -30%; also: % is scaled to controls: 0 for no effect and ±100 for the full control effect
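We incubate TRiC, 40 or 20 nM final, with library compounds at 76 uM and 10 uM ATP for 30 min at 37 °C. ADP formed is detected with Transcreener HTRF reagents after 30 min at room temperature.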
TCR act = activates T cell receptor signaling; primary human leukocytes, anti-CD3, IL-2 HTRF, 48 h; Potency, µM (top dose mostly 9.22 µM), for the others: at the top dose activation of IL-2 secretion, most hits filed as activators; 330,000 tested, under 10 active; active = well fitted activation curve with a large enough effect; also: % of control where 0% means no effect
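Compounds are tested in HTS on primary human leukocytes co-incubated with a-CD3 beads for 48 hr. IL-2 output is measured by time-resolved FRET.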
Akt phos inh = inhibitors of Akt phosphorylation; Neuro2A IGF-stimulated pAkt S473 HTRF, 20 min; stronger effect = lower value; activity change, % for hits at 50 µM; hit rate 0.32% among 360,000; AID 651550; in the data active = activity change below about -80%; also: % is scaled to controls: 0 for no effect and ±100 for the full control effect
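Neuro2A cells (4,500/well, DMEM with 0.5% FBS) were treated with compound at a single 50 µM final concentration, stimulated with 6 nM IGF for 20 min at 37 °C, and lysed. Phospho-Akt Ser473 was read by HTRF as 665/615 ratio ×10^4.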
TSHR antagonist = blocks TSH signaling through the human TSH receptor; TSHR-expressing cells, TSH-stimulated cAMP HTRF, 2 h; stronger effect = lower value; activity change, negative = inhibition, % at 11.5 µM; hit rate 0.2% among 330,000; AID 504810;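 active = activity change below a set negative limit, meaning inhibition stronger than a set level, cut at about -70% in these data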; also: % is scaled to controls: 0 for no effect and ±100 for the full control effect
Target sequence (P16473 whole entry, looked up): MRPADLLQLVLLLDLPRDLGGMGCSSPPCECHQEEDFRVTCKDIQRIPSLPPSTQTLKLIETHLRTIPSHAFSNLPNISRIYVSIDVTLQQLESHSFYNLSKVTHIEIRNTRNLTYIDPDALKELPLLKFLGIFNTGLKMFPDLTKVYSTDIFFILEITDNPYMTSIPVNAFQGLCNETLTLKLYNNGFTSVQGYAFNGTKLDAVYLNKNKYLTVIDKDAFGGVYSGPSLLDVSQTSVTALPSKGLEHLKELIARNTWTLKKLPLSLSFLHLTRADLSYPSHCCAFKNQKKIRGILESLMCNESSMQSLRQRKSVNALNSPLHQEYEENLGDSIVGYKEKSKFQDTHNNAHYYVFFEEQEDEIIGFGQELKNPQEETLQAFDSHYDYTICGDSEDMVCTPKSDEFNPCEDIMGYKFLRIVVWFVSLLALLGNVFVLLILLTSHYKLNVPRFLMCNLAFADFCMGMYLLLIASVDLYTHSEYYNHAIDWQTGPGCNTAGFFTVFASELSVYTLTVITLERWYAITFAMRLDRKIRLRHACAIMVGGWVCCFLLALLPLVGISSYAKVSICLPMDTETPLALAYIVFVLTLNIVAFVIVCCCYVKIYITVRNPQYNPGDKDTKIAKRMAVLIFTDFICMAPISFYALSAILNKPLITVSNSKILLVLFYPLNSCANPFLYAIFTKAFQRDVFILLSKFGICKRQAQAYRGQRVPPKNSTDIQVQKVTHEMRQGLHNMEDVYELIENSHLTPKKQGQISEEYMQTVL
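Inhibition of cAMP made by TSHR-expressing cells under TSH stimulation (4nM final, EC80; 2 h, 37 deg C) is quantified with a one-step lysis HTRF kit, anti-cAMP cryptate versus cAMP-d2.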
* = called active by the depositor; i = inactive; nt = not tested or not shown; [ ] = remark or other dose.

SMILES | CCT chaperon mod | TCR act | Akt phos inh | TSHR antagonist
COCCCNCCOc1ccc(C)cc1[N+](=O)[O-] | -1.5 | -1.7%[46.1 µM] | i | 3.4
CCCNc1nc(N)nc(-c2cc(Cl)ccc2OC)n1 | 1.2 | 3.7% | -101.6%* | 0.4
COc1ccc(-c2nc(NC(=O)CSCCO)sc2C)cc1 | -56.0* | -1.9% | i | -11.3
CCCn1c(SCC(=O)NCc2ccccc2)nnc1-c1ccncc1 | -2.0 | 1.7% | -115.0%* | -3.7
NC(=O)c1c(NC(=O)COC(=O)CSc2nnc(-c3ccc(Cl)cc3)o2)sc2c1CCC2 | 0.7 | -0.1% | -104.3%* | -13.7
C=CCSc1nncn1/N=C/c1ccc(OC)cc1 | 1.1 | 0.4% | -103.2%* | -4.9
O=C(CP(=O)(c1ccccc1)c1ccccc1)Nn1cnnc1 | -53.4* | 5.6% | i | 32.5
O=Cc1ccc(N2CCCC2)c(F)c1 | -3.7 | 9.9% | i | -0.3
CCNc1ccc(C(=O)NN=C2CCCC2)cc1[N+](=O)[O-] | -2.0 | -5.1% | i | -2.2
O=S(=O)(c1ccc(F)c(F)c1)N1CCN(S(=O)(=O)c2cccs2)CC1 | 0.0 | 1.5% | i | 11.9
COc1ccc(-c2noc(-c3ccccc3C(=O)NCc3ccco3)n2)cc1 | -0.3 | 13.9% | -110.0%* | -16.9
COc1ccccc1CN1CCNC(=O)C1CC(=O)NCc1cn(C)nc1C (stereo not given) | -0.7 | 0.8% | i | 11.0
Cc1ccc(N(C)S(=O)(=O)c2ccc(C)cc2)cc1 | -0.3 | 0.7% | i | 6.5
COc1ccc(OCCCC(=O)Nc2cc([N+](=O)[O-])ccc2C)cc1 | -43.9* | -0.4% | i | -2.5
Cc1ccccc1OCCCC(=O)NCc1ccco1 | 2.5 | nt | -100.9%* | -8.3
Cc1cc(N2CCOCC2)nc(-c2ccccc2O)n1 | -1.0 | -1.9%[46.1 µM] | i | -10.3
CN(C)CCCN=Cc1c(O)n(Cc2ccc3c(c2)OCO3)c(=O)c2ccccc12 | nt | nt | nt | -1.2
O=C(CSc1nc2cc(Cl)ccc2o1)Nc1ccc(N2CCOCC2)cc1 | -2.7 | 2.8% | i | 25.5
O=C(Nc1nccs1)c1cccc(N2C(=O)c3cccc4c([N+](=O)[O-])ccc(c34)C2=O)c1 | -0.1 | -21.0% | -109.1%* | -8.3
CC(=O)Nc1ccc(CNc2nc3cc(-c4ccc(F)cc4)sc3c(=O)n2C)cc1 | -0.5 | nt | i | nt
O=C1NC(Cc2ccccc2)c2nc3ccc(Br)cc3c(=O)n2-c2cc(Cl)ccc21 (stereo not given) | nt | nt | nt | -5.9
COc1cccc(-c2nc(CS(=O)(=O)CC(=O)N3CCCCC3)c(C)o2)c1 | -2.6 | -7.3% | i | -96.9*
OC(c1cccnc1)c1nc(/C=C/c2ccc(C(F)(F)F)cc2)cs1 (stereo not given) | -3.8 | nt | i | nt
COc1cccc(CNC(=O)CSc2nc3ccc(C)cc3[nH]2)c1 | -0.3 | 3.4% | i | 13.0
Cc1ccn2c(Nc3ccccc3)c(-c3ccccn3)nc2c1 | -37.2* | -0.2% | i | -8.8
SMILES | CCT chaperon mod | TCR act | Akt phos inh | TSHR antagonist
c1ccc2[nH]c(CN3CCOCC3)nc2c1 | 1.8 | 0.6% | i | 21.7
NS(=O)(=O)c1ccc(CNC(=O)CCSCCC(=O)NCc2ccc(S(N)(=O)=O)cc2)cc1 | 0.1 | -0.7% | i | 12.3
Cc1cc(NC(=O)CCCC(=O)OCC(F)(F)C(F)F)cc(C)c1C(=O)O | 1.0 | 6.9% | -112.0%* | 22.6
N#Cc1ccc(N2CCCC2C(=O)O)c([N+](=O)[O-])c1 (stereo not given) | 0.8 | nt | -118.0%* | -2.5
CCCCCCCCN1C(=O)[C@H](CC(=O)N2CCN(C(=O)c3ccco3)CC2)C[C@@]2(C(=O)OC)CC(C)(C)CC=C12 | nt | nt | i | nt
Cc1ccc(S(=O)(=O)NCC(=O)NCc2cc(=O)n(C)c(=O)n2C)cc1C | -79.5* | -3.7% | nt | 1.8
O=C(O)CCC(NC(=O)OCc1ccccc1)C(=O)O (stereo not given) | -1.2 | 1.2% | i | -6.7
COc1cccc(CC(=O)Nc2ccc(N3CCOCC3)c(S(=O)(=O)Nc3ccccc3OC)c2)c1 | 1.2 | 7.4% | i | nt
Cc1cccc(C(=O)OCC(=O)NC2CC2)c1O | 1.4 | -3.5%[46.1 µM] | i | 15.2
COc1ccc(F)cc1S(=O)(=O)NC1CC(C)(C)NC(C)(C)C1 | -2.5 | 3.3% | -112.2%* | 9.5
OCC1C2c3ccccc3C(c3ccccc32)C1CO (stereo not given) | -6.4 | 0.7% | i | -3.0
N=C1C(=O)NC(=O)C1c1ccccc1 (stereo not given) | -2.5 | -2.1% | i | nt
CCc1cccc(NC(=S)N(CCCOC(C)C)C2CCN(C(C)=O)CC2)c1 | -6.5 | 4.2% | i | 0.0
CC(NC(=S)NCCCN1CCOCC1)C12CC3CC(CC(C3)C1)C2 (stereo not given) | -1.1 | 1.2% | i | 4.9
Cc1ccccc1CSCCNS(C)(=O)=O | -1.1 | -11.5% | i | 18.0
NS(=O)(=O)c1ccc(CNC(=O)CCS(=O)(=O)Cc2ccccc2)cc1 | -0.9 | -4.4% | i | -79.2*
CCOc1ccc(C(=O)CCC(=O)N2CCN(S(=O)(=O)c3cccc(F)c3)CC2)cc1 | -49.1* | -1.1% | i | 19.0
CCCc1[nH]nc2c1C(Cc1ccccc1)C(C#N)=C(N)O2 (stereo not given) | -2.4 | -2.8% | -105.7%* | -0.1
COc1ccccc1CC(=O)NCc1nn(-c2ccccc2)nc1C | -2.3 | -4.8% | i | 0.8
CSc1nc(-c2ccc(C)cc2)[nH]c1S(=O)(=O)c1ccccc1 | -2.2 | -6.5% | -106.1%* | -0.6
COC(=O)c1c(C)c2c(C)cc3ccccn3c-2c1C(=O)OC | -2.7 | 3.3% | -104.2%* | -8.8
COCCCNC(=O)Cc1coc2ccc3ccccc3c12 | -8.0 | nt | i | 3.5
CC(=O)c1ccc(N2CCN(C(=O)CCC(=O)Nc3ccc4nc(N5CCN(C)CC5)cc(C)c4c3)CC2)cc1 | -1.6 | 0.8% | i | -12.9
O=C(Nc1nc(-c2ccccc2)cs1)c1ccccc1NS(=O)(=O)c1ccc(F)cc1 | 1.4 | 0.1%[46.1 µM] | i | -85.1*
Cc1ccc(S(=O)(=O)CCc2nc3ccccc3s2)cc1 | -3.1 | -2.1%[46.1 µM] | -100.8%* | -6.3
SMILES | CCT chaperon mod | TCR act | Akt phos inh | TSHR antagonist
O=C(COc1ccccc1)Nc1nnc(S(=O)(=O)N2CCCCCC2)s1 | 0.2 | 9.3% | i | -11.7
CC(=O)N1CCN(C2=NC(=O)/C(=C/c3ccc(OS(=O)(=O)c4ccccc4)cc3)S2)CC1 | -79.0* | 7.6% | i | -18.6
Cc1cccc(OCCOC(=O)CN2C(=O)NC3(CCCC3)C2=O)c1 | 1.4 | -5.8% | i | 29.9
Cc1ccc(CCNS(=O)(=O)c2cnc[nH]2)cc1 | -38.7* | -1.0% | i | -2.9
CSc1ccc(CN(C)Cc2nc3ccccc3c(=O)[nH]2)cc1 | 2.2 | -0.6% | i | 9.8
CC(C)C(NC(=O)c1ccccc1)C(=O)OCC(=O)N1CCCCC1 (stereo not given) | -39.9* | -0.7% | i | -0.6
